Source: PubChem BioAssay AID1159580 (chemical genetic matrix, 2015)
In all, about 5,500 compounds went through this assay and about 2,000 (36%) were called active. About 18% were inconclusive and are not listed. Cut-off read from the data, not from the text of the source: active = normalized growth mostly below about 0.91 (no sharp cut-off); inconclusive = no clear call, values can overlap the other calls; inactive = mostly above about 0.92. The list shows a part of the results.

Experiment: chemical genetic growth profiling, strain panel (AID 1159580);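 note: tested at 20 µM; growth read once vehicle control cultures reached saturation at 30 °C; 1 = growth at the plate median or of vehicle wells; lower values mean less growth of the strain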
Details: S. cerevisiae deletion strains, growth OD
[1] = locus YAL040C, strain CLN3, active compounds read low
[2] = locus YCL061C, strain MRC1 (second series), active compounds read low
[3] = locus YDR363W, strain ESC2, active compounds read low
[4] = locus YER002W, strain NOP16, active compounds read low
[5] = locus YNL175C, strain NOP13, active compounds read low
[6] = locus YNL197C, strain WHI3, active compounds read low
[7] = locus YNL224C, strain SQS1, active compounds read low
[8] = locus YOR083W, strain WHI5 (second series), active compounds read low

Measured: normalized growth

Nc1nc(Nc2ccccc2)nc2c1ncn2[C@@H]1O[C@H](CO)[C@H](O)C1O (stereo partly drawn)
inactive: locus YAL013W, strain DEP1, active compounds read low 0.982 | [1] 1.05 | [2] 0.999 | locus YDR150W, strain NUM1, active compounds read low 0.999 | [3] 1.02 | [4] 1 | locus YMR263W, strain SAP30, active compounds read low 1 | locus YMR307W, strain GAS1, active compounds read low 1 | [5] 1.01 | [6] 1.01 | [7] 1.01 | [8] 1.02

N[C@H](C(=O)O)c1cc(O)cc(O)c1
inactive: [1] 0.975 | [2] 0.995 | [3] 0.949 | [4] 0.985 | [5] 1.02 | [6] 0.996 | [7] 1.01 | locus YNL322C, strain KRE1, active compounds read low 0.982 | [8] 0.999 | locus YPL055C, strain LGE1, active compounds read low 0.956 | locus YPL241C, strain CIN2, active compounds read low 0.991

C[C@H]1O[C@H](OC2[C@@H](O)[C@@H](O)C(O)[C@H](O)[C@H]2O)[C@@H](N)C[C@@H]1N=C(N)C(=O)O (stereo partly drawn)
inactive: locus YAL021C, strain ccr4, active compounds read low 0.989 | locus YAL026C, strain drs2, active compounds read low 0.995 | locus YAL030W, strain snc1, active compounds read low 1 | locus YBL061C, strain skt5, active compounds read low 0.996 | locus YBR009C, strain hhf1, active compounds read low 1.05 | locus YBR023C, strain chs3, active compounds read low 0.99 | locus YBR171W, strain sec66, active compounds read low 0.911 | locus YBR231C, strain swc5, active compounds read low 0.999 | locus YBR279W, strain paf1, active compounds read low 0.986 | locus YCL011C, strain gbp2, active compounds read low 0.979 | locus YCL016C, strain dcc1, active compounds read low 1 | locus YCL061C, strain MRC1, active compounds read low 0.999 | locus YCL069W, strain vba3, active compounds read low 1 | locus YCR088W, strain abp1, active compounds read low 0.983 | locus YDL005C, strain med2, active compounds read low 0.986 | locus YDL040C, strain nat1, active compounds read low 0.992 | locus YDR001C, strain nth1, active compounds read low 0.985 | locus YDR069C, strain doa4, active compounds read low 0.999 | locus YDR137W, strain rgp1, active compounds read low 0.937 | locus YDR159W, strain sac3, active compounds read low 0.993 | locus YDR195W, strain ref2 1.02 | locus YDR297W, strain sur2, active compounds read low 0.988 | locus YDR334W, strain swr1, active compounds read low 0.965 | locus YDR335W, strain msn5, active compounds read low 0.975 | locus YDR392W, strain spt3, active compounds read low 0.882 | locus YEL003W, strain gim4, active compounds read low 0.981 | locus YEL037C, strain rad23, active compounds read low 0.994 | locus YEL061C, strain CIN8 (second series), active compounds read low 0.993 | locus YER015W, strain faa2, active compounds read low 0.995 | locus YER016W, strain bim1, active compounds read low 0.991 | locus YER111C, strain swi4, active compounds read low 0.995 | locus YER155C, strain BEM2 (second series), active compounds read low 1.02 | locus YFR010W, strain ubp6, active compounds read low 0.979 | locus YGL167C, strain pmr1, active compounds read low 0.986 | locus YGL173C, strain kem1, active compounds read low 0.994 | locus YGL227W, strain vid30, active compounds read low 1 | locus YGL240W, strain doc1, active compounds read low 1.01 | locus YGL253W, strain hxk2, active compounds read low 0.994 | locus YHR013C, strain ard1, active compounds read low 0.947 | locus YHR027C, strain rpn1, active compounds read low 0.982 | locus YHR030C, strain SLT2, active compounds read low 0.951 | locus YHR079C, strain IRE1, active compounds read low 0.964 | locus YHR142W, strain chs7, active compounds read low 0.927 | locus YJL092W, strain hpr5, active compounds read low 0.974 | locus YJL095W, strain BCK1 (second series), active compounds read low 0.992 | locus YJL095W, strain BCK1, active compounds read low 0.969 | locus YJL115W, strain asf1, active compounds read low 0.974 | locus YJL129C, strain trk1, active compounds read low 0.921 | locus YJL154C, strain vps35, active compounds read low 0.995 | locus YJL164C, strain tpk1, active compounds read low 0.97 | locus YJL166W, strain qcr8, active compounds read low 0.99 | locus YJL187C, strain SWE1, active compounds read low 0.992 | locus YJR066W, strain TOR1, active compounds read low 0.928 | locus YKL160W, strain elf1, active compounds read low 0.957 | locus YKR026C, strain gcn3, active compounds read low 0.997 | locus YKR091W, strain srl3, active compounds read low 0.991 | locus YLL001W, strain dnm1, active compounds read low 0.986 | locus YLL026W, active compounds read low 0.989 | locus YLL041C, strain sdh2, active compounds read low 0.977 | locus YLR027C, strain aat2, active compounds read low 0.978 | locus YLR113W, strain HOG1, active compounds read low 0.983 | locus YLR221C, strain rsa3, active compounds read low 0.962 | locus YLR258W, strain gsy2, active compounds read low 1.01 | locus YLR262C, strain YPT6 (second series), active compounds read low 0.912 | locus YLR320W, strain mms22, active compounds read low 0.967 | locus YLR342W, strain FKS1, active compounds read low 0.993 | locus YLR357W, strain rsc2, active compounds read low 1.01 | locus YLR370C, strain arc18, active compounds read low 0.981 | locus YLR384C, strain iki3, active compounds read low 1 | locus YML120C, strain ndi1, active compounds read low 0.959 | locus YMR058W, strain fet3, active compounds read low 0.988 | locus YMR125W, strain sto1, active compounds read low 0.984 | locus YMR129W, active compounds read low 1 | locus YMR205C, strain PFK2, active compounds read low 1.04 | locus YMR231W, strain pep5, active compounds read low 1.01 | locus YNL071W, strain lat1, active compounds read low 0.963 | locus YNL183C, strain NPR1, active compounds read low 0.944 | locus YNL209W, strain ssb2, active compounds read low 0.989 | locus YNL248C, strain rpa49, active compounds read low 0.933 | locus YNL322C, strain KRE1 (second series), active compounds read low 0.983 | locus YNR049C, strain mso1, active compounds read low 0.986 | locus YOR001W, strain rrp6, active compounds read low 0.923 | locus YOR070C, strain gyp1, active compounds read low 0.987 | locus YOR080W, strain dia2, active compounds read low 0.984 | locus YOR083W, strain WHI5, active compounds read low 0.934 | locus YOR106W, strain vam3, active compounds read low 0.94 | locus YOR231W, strain MKK1, active compounds read low 0.97 | locus YOR265W, strain rbl2, active compounds read low 0.989 | locus YOR270C, strain vph1, active compounds read low 0.924 | locus YOR290C, strain snf2, active compounds read low 0.927 | locus YPL051W, strain arl3, active compounds read low 0.964 | locus YPL078C, strain atp4, active compounds read low 0.951 | locus YPL106C, strain sse1, active compounds read low 0.971 | locus YPL240C, strain hsp82, active compounds read low 0.97 | locus YPL256C, strain CLN2, active compounds read low 0.98
